Results: PubChem BioAssay AID800 (PCMD, 2007)
Hit rate of the full screen: of about 220,000 compounds, about 650 (0.3%) were called active. Cut-off read from the data, not from the text of the source: active = inhibition above about 40%; inactive = the rest. Many of the other results were omitted from the sample, so actives are more common in it than they were.

These molecules were tested against Coagulation factor XII (Homo sapiens) (UniProt P00748) (assay: coagulation factor XIIa activity inhibition – biochemical, 1536-well, primary screen (AID 800;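 note: 0% = enzyme with no compound and 100% = blank without enzyme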)). Conditions: purified FXIIa, Boc-QGR-AMC fluorogenic substrate, 2 h; at 5 µM; active compounds read high.
Chain of Coagulation factor XII (Homo sapiens) (P00748 20-372 limits assumed): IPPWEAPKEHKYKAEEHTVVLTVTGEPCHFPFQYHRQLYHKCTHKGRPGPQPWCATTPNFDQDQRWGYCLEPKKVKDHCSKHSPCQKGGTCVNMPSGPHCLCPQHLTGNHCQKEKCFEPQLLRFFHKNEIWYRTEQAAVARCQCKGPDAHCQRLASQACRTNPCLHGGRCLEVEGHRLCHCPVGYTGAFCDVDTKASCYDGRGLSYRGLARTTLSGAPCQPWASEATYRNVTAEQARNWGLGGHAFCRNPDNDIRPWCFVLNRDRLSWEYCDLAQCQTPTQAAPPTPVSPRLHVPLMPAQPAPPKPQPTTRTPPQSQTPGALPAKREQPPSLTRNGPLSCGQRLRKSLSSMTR
Chain of Coagulation factor XII (Homo sapiens) (P00748 373-615 limits assumed): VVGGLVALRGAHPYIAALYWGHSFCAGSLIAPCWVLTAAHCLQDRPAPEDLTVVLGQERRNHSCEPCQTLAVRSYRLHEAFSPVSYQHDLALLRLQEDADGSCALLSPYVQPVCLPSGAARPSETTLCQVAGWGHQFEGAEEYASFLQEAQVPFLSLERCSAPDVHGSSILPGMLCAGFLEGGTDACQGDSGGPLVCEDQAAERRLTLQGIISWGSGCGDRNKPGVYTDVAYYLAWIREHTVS

inhibition, inactive:
CC(C)=CCc1c(O)c(CC=C(C)C)c2occ(-c3ccc(O)cc3)c(=O)c2c1O 7.17%
CCN(CC)CCC(c1ccc2c(c1)OCO2)c1c(OC)cc(OC)c2c(-c3ccccc3)cc(=O)oc12 (configuration not stated) 8.45%
O=C(CN1C(=O)CC(c2ccccc2)=Nc2ccccc21)NC1CCCCC1 12.2%
Cc1cnc(NC(=O)c2ccccn2)s1 7.08%
Cc1onc(-c2ccc(Cl)cc2)c1-c1ccnn1S(=O)(=O)c1ccc(Cl)cc1 3.87%
Cc1ccc(Nc2nc(N)nc(CSc3nnc(C)s3)n2)cc1 4.96%
O=C(Cc1ccccc1)Nc1c(Cl)ccc2nsnc12 2.05%
CS(=O)(=O)c1ccc2nc(NC(=O)c3ccc(N4CCCC4=O)cc3)sc2c1 1.85%
CCOC(=O)c1c(NC(=S)NC(=O)c2ccco2)sc2c1CCCC2 23.9%
O=C1CCC(=O)N(O)CCCCCNC(=O)CCC(=O)N(O)CCCCCNC(=O)CCC(=O)N(O)CCCCCN1 6.14%
O=C(NNC(=S)NCc1ccccc1)c1ccc(OC(F)F)cc1 -6.41%
Cc1ccc(/C=C/C(=O)O)cc1S(=O)(=O)N1CCC(Cc2ccccc2)CC1 6.76%
CN(C)/C=C1/C(=O)Nc2ccccc21 8.66%
COc1cccc(NC(=O)CS(=O)(=O)c2cn(CC(=O)N3CCOCC3)c3ccccc23)c1 2.47%
NC(=O)c1nnsc1-c1ccc(-c2snnc2C(N)=O)cc1 -1.04%
COc1ccc(SC[C@H](Cc2ccccc2)N2CCN(CCc3ccccc3)CCC2=O)cc1 9.1%
CC(C)S(=O)(=O)c1csc(NC(=O)Nc2ccc(Cl)cc2)c1Cl 6.02%
CCN(CC(=O)Nc1ccc(S(=O)(=O)N2CCCC2)cc1)CC(=O)Nc1cccc(OC)c1 3.63%
CCC/C(C)=N\Nc1nc2c(c(=O)n(C)c(=O)n2C)n1C 5.02%
COc1ccc(C2/C=C\CN(S(=O)(=O)c3cccs3)CC(=O)N2Cc2ccc(F)cc2)cc1 (configuration not stated) 9.45%
COC(=O)CCCC1=CC2=CC(=O)C(C)(OC(=O)c3cccs3)C(=O)C2=CN1CC(C)C (configuration not stated) 7.73%
COC(=O)c1c(C)oc(C)c1S(=O)(=O)NCc1ccc(Cl)cc1 6.03%
CCc1ccc[n+](-c2nc([O-])sc2C=O)c1 9.94%
COc1ccc(CN(C(=O)c2cccs2)c2nccs2)cc1OC 14.5%
CC(C)(C)CN1C(=O)C(=O)NC[C@H]1Cc1cccc2ccccc12 4.1%
CNC(=O)c1cccc2nc3ccccc3nc12 6.68%
CCOc1cc(CN2CCN(C(=O)CC(C)C)CC2)ccc1OC -3.42%
C=CCn1c(=S)sc2c(=O)[nH]c(C)nc21 1.68%
CC(C)c1ccc(NC(=S)NC2CC3C=CC2C3)cc1 (configuration not stated) 3.63%
COc1ccc2[nH]c(C(=O)Nc3ccccc3Cl)cc2c1 6.03%
CCc1ccc2nc(Nc3ncc(C(C)=O)c(C)n3)nc(C)c2c1 6.31%
CC1Cc2ccccc2N1S(=O)(=O)c1ccc(Cl)nc1 (configuration not stated) 1.69%
O=C(CSC(=S)N1CCCCC1)c1c(F)cccc1F 6.72%
O=C(NC1CC1)C1=C[C@H](c2c[nH]c3ccccc23)C[C@H](OCc2ccc(CO)cc2)O1 1.62%
O=C(c1ccc(F)cc1)n1c(=S)nc2ccccn21 0.92%
c1ccc(-c2cc(N3CCCCC3)c3ccccc3n2)cc1 16%
COc1c(O)cc2oc(-c3ccc(O)c(O)c3)cc(=O)c2c1O 2.88%
COC(=O)[C@H](Cc1ccccc1)NC(=O)Nc1ccc(OC)cc1 4.58%
CCOC(=O)CSc1nc(C)c(Oc2ccc(Cl)cc2Cl)c(=O)[nH]1 10.3%
CCCCCCNS(=O)(=O)c1ccccc1Br 9.21%
CCCC[C@@H]1CN=C(N)N1CCc1cc(C(F)(F)F)cc(C(F)(F)F)c1 2.17%
O=C(NNC(=S)NC1CC2CCC1C2)c1ccc(Cl)cc1 (configuration not stated) 7.4%
O=c1[nH]nc(SCCS(=O)(=O)c2ccc(F)cc2)n1-c1ccccc1C(F)(F)F 6.99%
COc1ccc(C(CC(=O)N2CCN(c3ccccc3)CC2)c2c(O)cc(OC)cc2OC)cc1 (configuration not stated) 1.72%
C#CCOCCOCCOCCNc1nc(N2CCN(C(=O)[C@H](CCC(=O)O)n3cc(C(N)CO)nn3)CC2)nc(N2CCN(C(=O)[C@H](CCCCN)n3cc(C(N)CC(C)C)nn3)CC2)n1 (some centres not stated) 5.53%
C=CCCN(Cc1ccccc1)S(=O)(=O)c1ccccc1Br 5.98%
Cc1noc(C)c1C(=O)OCC(=O)N1CCN(S(=O)(=O)c2ccc3ccccc3c2)CC1 1.83%
COc1ccc(CCNC(=O)Cn2c(=O)n(CC3CCCO3)c(=O)c3ccccc32)cc1OC (configuration not stated) -8.44%
CCOC(=O)c1c(C)oc(C)c(C(=O)OCC)c1=O 8.51%
O=C(NNS(=O)(=O)c1ccccc1C(F)(F)F)c1cc2ncc(C(F)(F)F)cc2s1 9.81%
COc1ccc(CCNC(=O)CCn2c(=O)oc3ccccc32)cc1OC 7.51%
CN(c1ccccn1)c1ncnc2[nH]ncc12 3.53%

inhibition, active:
CN(Cc1ccccn1)Cc1nc(-c2ccc(Cl)cc2)no1 103%
COc1ccc(CN(Cc2ccc(OC)cc2)C(=O)c2cccs2)cc1 45.5%
COC(=O)c1ccc(Oc2nc(NC(C)C)nc(SC)n2)cc1 44%
CC/C(=N\NC(=S)NC(C)C)c1ccc(OC(F)F)cc1 52.2%
CCOC(=O)c1c(NC(=O)c2ccc(Br)o2)sc2c1CCCC2 44%
